Reference: PubChem BioAssay AID540333 (Southern Research Specialized Biocontainment Screening …, 2011)
Among all 10,000 compounds or so, about 320 (3.2%) were called active. This is one part of a sample in which actives are shown more often than they occur. Unmarked numbers belong to inactive results. Cut-off read from the data, not from the text of the source: active = CPE inhibition mostly above about 9.1% (no sharp cut-off); inactive = mostly below about 7.2%.

Test: antivirals protecting cells from dengue CPE – CPE readout, HTS (AID 540333)
Conditions: Dengue virus CPE inhibition in host cells, at 20 µM; active compounds read high

Compound	CPE inhibition
C=CCNC(=O)c1c(CSc2ccc(Cl)cc2)noc1C(=O)NCCC	0.85%
CC(C)(C)CNC(=O)c1cccc2c1C(=O)c1ccc(N3CCCC3)cc1S2(=O)=O	0.02%
N#Cc1c(NC(=S)NC(=O)c2ccccc2)sc2c1CCCC2	1.09%
CCOC(=O)c1c(NC(=S)Nc2ccc(OC)cc2)sc2c1CCC2	inactive
CC(C)(C)NC(=O)c1ccc2c(c1)C1C3CCC(C3)C1C(c1ccccc1)N2 (stereo unspecified)	15.9% (active)
C/C(=N\NC(=O)COc1ccc(C(C)(C)C)cc1)c1ccc(-n2ccnc2)cc1	10.2% (active)
COc1cc(NC(=O)CN2CCC(C)CC2)c(C)cc1[N+](=O)[O-]	inactive
CCN(Cc1ccccc1)C(=O)C1CCN(CC2CC=CCC2)CC1 (stereo unspecified)	inactive
O=C(NCc1nnc(SCc2ccc(F)cc2)n1-c1ccc(F)cc1)C12CC3CC(CC(C3)C1)C2	9.94% (active)
Cc1ccc2nc(N3CC(=O)Nc4ccccc43)nc(-c3ccccc3)c2c1	1.55%
CCOc1ccccc1NC(=O)c1cc(C(=O)c2cc(OC)ccc2O)coc1=N	inactive
Cc1ccc(-n2c(SCC(=O)Nc3ncc(Cl)cc3Cl)nc3ccccc32)cc1	14.9% (active)
CCC(=O)OC1(C)C(=O)C=C2C=C(CCCC(=O)OC)OC=C2C1=O (stereo unspecified)	inactive
O=C(OC(c1ccccc1)c1nccc2ccccc12)c1cc([N+](=O)[O-])cc([N+](=O)[O-])c1 (stereo unspecified)	0.39%
CCCCOc1ccc(/C=C/C(=O)OCC(=O)NC(=O)NCC(C)C)cc1OCC	inactive
COC(=O)C(Oc1ccc2c(-c3ccc(OC)cc3)cc(=O)oc2c1)c1ccccc1 (stereo unspecified)	0.765%
Cc1cccc(-c2nc(Nc3ccc(N4CCOCC4)cc3)c3ccccc3n2)c1	inactive
CCC(=O)NC(NC(=S)Nc1ccccc1Br)C(Cl)(Cl)Cl (stereo unspecified)	0.015%
O=C(COC(=O)/C=C/c1ccc(OC(F)F)cc1)NCc1cccs1	0.315%
CSc1ccc(/C=N/NC(=O)COc2ccc(Br)cc2Cl)cc1	3.23%
O=C1[C@H]2[C@@H](c3ccc(F)cc3)N3C(=O)N(c4ccc(Br)cc4)C(=O)[C@@]3(Cc3ccc(Cl)cc3)[C@H]2C(=O)N1C1CCCCC1	46% (active)
N#C/C(=C\c1ccc(OC(=O)c2ccc(Br)s2)cc1)c1nc2ccccc2[nH]1	8.02%
CN(C(=O)COC(=O)c1cc(-c2ccccc2Cl)nc2ccccc12)C1CCS(=O)(=O)C1 (stereo unspecified)	inactive

Compound	CPE inhibition
CCCCOC(=O)/C=C/c1ccc(OC(=O)OC)c(OC(=O)OC)c1	inactive
CCOc1ccc(N2C(=O)S/C(=C\c3cccn3C)C2=O)cc1	inactive
O=C(NC(=S)NC1CCCC1)c1ccccc1Br	0.11%
Cc1ccc(C=Nc2ccccc2C(=O)Nc2ccccc2)cc1	0.36%
Cc1c(C)c2ccc(OS(C)(=O)=O)cc2oc1=O	0.305%
COc1ccc(-n2c(C)cc(/C=N/Nc3nc(N4CCOCC4)nc(N4CCOCC4)n3)c2C)cc1	inactive
C#CCNC(=O)C1=C[C@@H](c2ccc(C(F)(F)F)cc2)C[C@@H](OCc2ccc(CO)cc2)O1	2.77%
COc1cccc(/C=C(/C(=O)OCC(=O)NC2CCCC(C)C2C)c2ccccc2)c1 (stereo unspecified)	28.3% (active)
CC(=O)c1ccc(N2Cc3ccccc3/C2=N\C(=O)Nc2ccccc2)cc1	1.88%
CCOC(=O)c1ccc(-c2ccc(/C=N/NC(=O)CN(c3ccccc3Cl)S(C)(=O)=O)o2)cc1	12.9% (active)
O=C(NCc1ccco1)c1ccc(Cl)c(S(=O)(=O)N2CCc3ccccc32)c1	1.37%
Cc1ccc(NC(=O)CSc2nn(-c3ccc(Cl)cc3)c(=S)s2)cc1S(=O)(=O)N(C)C	2.52%
Cc1ccc(NC(=O)CSc2ccccc2NC(=O)c2ccccc2Cl)cc1Cl	9.34%
CCCCCCCCNC(=O)/C(C#N)=C/c1ccc(SC)cc1	0.185%
CC(C)CNC(=S)Nc1ccc(S(N)(=O)=O)cc1	0.36%
COC(=O)c1ccc(NC(=O)CSC2=NCCN2)cc1	0.235%
Cc1nn(-c2ccccc2)c(N2CCCC2)c1/C=N/NC(=S)Nc1ccccc1F	13.2% (active)
COc1cc(OC)cc(N(C(=O)C2COc3ccccc3O2)C(C(=O)NC2CCCCC2)c2ccc(O)cc2)c1 (stereo unspecified)	12.5% (active)
CC(=O)c1ccc(NC(=O)c2cc(Cl)sc2Cl)cc1	0.185%
Nc1ccc(-n2nnnc2CN2CCOCC2)cc1	0.25%
C=CC[C@]12CCc3sccc3C1N(c1ccc(C(=O)OCC)cc1)C2=O (stereo partly specified)	19.9% (active)
COc1ccc(NC(=O)c2ccc(C#N)cc2)cc1NS(=O)(=O)c1ccc(F)cc1	inactive
CCC[C@@H](NS(=O)(=O)c1ccc(C)cc1)C(=O)Oc1ccc2c3c(c(=O)oc2c1)CCC3	inactive

Compound	CPE inhibition
COC(=O)c1c(NC(=O)CN2C(=O)NC(CCc3ccccc3)C2=O)sc2c1CCCCC2 (stereo unspecified)	25.6% (active)
CC/C(=N\N=C1\SC(C)C(=O)N1Cc1ccco1)c1ccccc1 (stereo unspecified)	22.7% (active)
Cc1ccccc1C(=O)Nc1c2c(nc3ccccc13)CCCC2	inactive
O=Cc1cc([N+](=O)[O-])ccc1N1CCOCC1	0.035%
COc1cccc(NC(=O)CCSc2ccc(C)cc2)c1	inactive
C/C(=N\Nc1ccccn1)c1ccc(S(=O)(=O)NCc2ccco2)cc1	inactive
O=c1c2ccccc2cnn1Cc1n[nH]c(=S)n1-c1ccccc1	0.01%
COc1ccccc1NC(=S)N1CCN(C/C=C/c2ccccc2)CC1	0.46%
COc1ccc(C(=O)NC(=S)N(CCC(C)C)c2c(N)n(Cc3ccccc3)c(=O)[nH]c2=O)cc1	0.675%
Cc1ccc2c(c1)/C(=N/N1C(=O)c3ccccc3C1=O)C(=O)N2	inactive
COc1cc(/C=C2/C(=O)NN(c3cccc(F)c3)C2=O)ccc1OC(=O)c1ccco1	3.78%
Cc1cc(C)cc(-n2c(C)cc(/C=C3\C(=N)N4N=C(CC(C)C)SC4=NC3=O)c2C)c1	15.1% (active)
Cc1ccc2[nH]c(=O)c(CN(Cc3cccs3)C(=S)NCc3ccco3)cc2c1	5.92%
O=C(NCCCN1CCOCC1)c1onc(CSc2ccccc2)c1C(=O)NCCCN1CCOCC1	inactive
NNc1nc(-c2ccccc2)nc2sc3c(c12)CCCC3	inactive
COC(=O)Cc1ccc(NC(=S)N2CCN(c3cccc(O)c3)CC2)cc1	0.105%
CC1CCCC(NC(=O)COC(=O)c2cccc(NS(=O)(=O)/C=C/c3ccccc3)c2)C1C (stereo unspecified)	inactive
O=C(Nc1cc(Cl)ccc1Oc1ccccc1)c1ccc(F)cc1	7.54% (active)
O=C(/C=C\Nc1ccc(Br)cc1)c1cccnc1	0.09%
COc1ccc(C2CC(c3ccccc3)=NN2C(=O)CSc2ncccn2)cc1 (stereo unspecified)	0.205%
O=C(Nc1nnc(-c2ccc(Cl)cc2)o1)C1=COCCO1	0.23%
CC(C)(C)NC(=O)COC(=O)c1ccccc1Nc1ccc(SC(F)F)cc1	16.6% (active)
COc1ccc(CCNC(=O)c2ccccc2N(C)S(=O)(=O)c2ccccc2)cc1	inactive

Compound	CPE inhibition
COc1ccccc1C(NC(=O)C1CCCCC1)c1c(O)ccc2ccccc12 (stereo unspecified)	0.755%
Cc1cccc(/C=N/Nc2cc(N3CCOCC3)nc(N3CCOCC3)n2)c1	inactive
Clc1ccc2nc(-c3ccncc3)cc(-c3ccccc3)c2c1	2.25%
Clc1ccc(C2[C@H]3CN(CC4CCCCC4)[C@H](c4ccccc4)C34CC2(c2ccccc2)C4)cn1 (stereo partly specified)	4.18%
NS(=O)(=O)c1ccc(NC(=S)N2CCN(c3ccccc3)CC2)cc1	0.43%
COC(=O)C1(CC2CC(c3ccncc3)=NO2)CCN(C(=O)OC(C)(C)C)CC1 (stereo unspecified)	inactive
CC1(C)C=C(c2ccc(C=O)s2)CC(C)(C)N1C=O	0.13%
CC(CCc1ccccc1)N1CCN(Cc2ccccc2)CC1 (stereo unspecified)	inactive
COc1cc(CNn2cn[nH]c2=S)cc(Cl)c1OCc1ccc(F)cc1	inactive
COC(=O)[C@@]12CCCCN1[C@H](c1ccc(-c3ccc(Cl)c(Cl)c3)cc1)[C@H]1C(=O)N(C)C(=O)[C@H]12	26.6% (active)
CC1CCc2c(C(=O)OCC(=O)Nc3cccc(S(=O)(=O)N4CCCCCC4)c3)csc2C1 (stereo unspecified)	11.4% (active)
O=C(O)CCCCCn1c(O)c(C=C2N=c3ccccc3=N2)sc1=S	11.8% (active)
O=C(CSc1nnc(CNC(=O)C23CC4CC(CC(C4)C2)C3)n1-c1ccccc1)Nc1ccccc1	1.45%
CCn1c(SCC(=O)N/N=C/c2c[nH]c3ccccc23)nnc1-c1ccc(Cl)cc1	1.47%
CCOc1ccc2c(c1)c(N=NC(=N)N)c(O)n2C	0.04%
Cc1[nH][nH]c(=O)c1C	0.36%
Cc1nn(-c2ccccc2)c(N)c1C(O)(C(F)(F)F)C(F)(F)F	0.32%
CC(=O)Nc1ccc(NC(=O)COC(=O)C2(c3ccc(Cl)cc3)CCCC2)cc1	0.545%
O=[N+]([O-])c1cc2oc3c(c2c(C=NCc2ccncc2)c1O)CCCC3	1.15%
Oc1c(C=C2N=c3ccccc3=N2)sc(=S)n1-c1ccccc1	1.34%
COC(=O)CCC(=O)NC(=S)Nc1ccc(S(=O)(=O)Nc2cc(OC)nc(OC)n2)cc1	1.88%
Cc1sc(NC(=O)c2ccccc2)c(C(c2ccc(Cl)cc2)N2CCN(CCO)CC2)c1C (stereo unspecified)	inactive
